Results on ten molecules are retold here after PubChem BioAssay (NCATS).

A short description of test [1]: Primary fluorescence-based thiol-reactive (MSTI) qHTS assay for identification of artifact compounds. (AID 1845221).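 Note: thiol-reactive compounds lower the probe fluorescence signal; nearly all actives have a fitted effect of over 65% in size.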 The method, boiled down:
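A multi-concentration qHTS design tested compounds against 4 uM MSTI, pH 7.4 phosphate-buffered saline. Plates were protected from light for 1 h at room temperature before imaging fluorescence.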

The subject of test [2] is Nanoluciferase (engineered Oplophorus gracilirostris luciferase). Nature of the test: Primary Nanoluciferase (NLuc) qHTS assay for identification of artifact compounds. (AID 1845222).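 Note: 0% = DMSO and -100% = no enzyme.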 The method, boiled down: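 Luminescence read-out of secreted NLuc in S16 cell conditioned medium (1:55); compounds tested with 15 min RT preincubation, then Nano-Glo substrate 1:100, 5 min. % inhibition vs no-enzyme and DMSO controls, 4-parameter Hill fit.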
A general note: In qHTS, concentration-response curves come from the screen itself.

Values without a mark were called inactive. Results filed as inconclusive are left out. The source made the active and inactive calls. Calls come from the whole dose curve; as a rule, active = well fitted curve in the direction sought with a large enough effect; inconclusive = small, poorly fitted or top-dose-only effect, or another doubt; inactive = no such curve, though single readings can be large; an effect the other way counts as inactive or inconclusive.
Note: series mostly up to about 54 µM.

Consider `C=C(C)[C@@H](C)[C@H]1O[C@]23C[C@]4(CO2)C(CCC2[C@@]5(C)CC[C@H](O[C@@H]6OC[C@H](O)[C@H](O[C@@H]7O[C@H](CO)[C@@H](O)[C@H](O)[C@H]7O)[C@H]6O[C@@H]6O[C@@H](CO)[C@H](O)[C@H]6O)C(C)(C)C5CC[C@]24C)C3[C@@](C)(O)[C@@H]1OC(C)=O` (stereo not given in full), for which the activity change, negative = thiol reactive in test [1] was 6.68% [at 11.5 µM]. The activity, negative = inhibition in test [2] was 4.88% [at 11.6 µM].
Regarding `Cc1nnc(C(C)C)n1C1CC2CCC(C1)N2CC[C@H](NC(=O)C1CCC(F)(F)CC1)c1ccccc1` (stereo not given in full), the Potency entry in test [1] and in test [2] was “inactive” in each case.
For the molecule `O=C(O)c1ccc(CCCc2ccc(OCCc3ccc(F)cc3)cc2)o1`, the Potency entry in test [1] and in test [2] was “inactive” in each case.
Take `O=C(NC[C@H](O)CN1CCc2ccccc2C1)c1cc(NC2COC2)ncn1`: the Potency entry in test [1] and in test [2] was “inactive” throughout.
In the case of `COc1cc2c(Nc3ccc(Cl)c(Cl)c3F)ncnc2cc1OCC1C[C@@H]2CN(C)C[C@@H]2C1` (stereo not given in full), the Potency result in test [1] and in test [2] was “inactive” throughout.
As to `CCN(c1cc(C#CCN2CCOCC2)cc(C(=O)NCc2c(C)cc(C)[nH]c2=O)c1C)C1CCC(N(C)CCOC)CC1` (stereo not given), the Potency entry in test [1] and in test [2] was “inactive” throughout.
Turning to `C/C=C/C1=CC2=CC(=O)C(C)(O)C(OC(=O)c3c(C)cc(O)cc3O)C2CO1` (stereo not given), the Potency result in test [1] and in test [2] was “inactive” in each case.
With `O=C(c1ccc(F)cc1)C1CCN(CCn2c(=O)nc3n(c2=O)CCCC3)CC1`, the Potency entry in test [1] and in test [2] was “inactive” each time.
Regarding `CC1(C)O[C@]23C[C@H]1C[C@H](OC(=O)c1ccoc1)[C@]2(C)[C@@H](OC(=O)c1ccoc1)CCC3(C)O` (stereo not given in full), the Potency entry in test [1] and in test [2] was “inactive” throughout.
As to `CCOC(=O)c1ccc(N(C)c2csc(-c3ccccc3)n2)cc1`, the Potency result in test [1] and in test [2] was “inactive” throughout.
